What all share (test): DAPPL (digital affinity profiling via proximity ligation, sequencing); 10 mM Tris-HCl pH 7.5, 50 mM NaCl, 1 mM DTT, 4% glycerol, room temperature, 30 min; GST-TFs on glutathione beads, 16-mer random dsDNA library, 0.1% formaldehyde crosslink after washing; high values mean tight binding
The target in one test is T1, FEV (Homo sapiens, UniProt Q99581 1-238).
T1 sequence: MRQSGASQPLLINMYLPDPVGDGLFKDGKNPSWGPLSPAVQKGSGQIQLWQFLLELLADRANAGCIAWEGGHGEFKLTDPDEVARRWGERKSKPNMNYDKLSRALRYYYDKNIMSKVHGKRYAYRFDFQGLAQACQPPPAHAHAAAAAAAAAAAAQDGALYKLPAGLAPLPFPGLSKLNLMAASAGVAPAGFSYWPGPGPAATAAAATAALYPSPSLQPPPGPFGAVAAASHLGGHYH
The settings on record: protein: recombinant; tags: N-terminal GST; dsDNA, one strand shown. The method in brief: (§1)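 Human transcription factors were made in yeast as GST fusions, captured on glutathione beads and barcoded with DNA. With a tag-only sample included, the pool was incubated with 200 nmole of a random double-stranded 16-mer DNA library in Tris/NaCl/DTT/glycerol buffer at room temperature for 30 min, then crosslinked with 0.1% formaldehyde after washing, ligated by proximity, amplified and sequenced. For binding signal, each hexamer's read frequency for a factor is divided by its frequency for the tag-only sample.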

The target in another test is ETV5 (Homo sapiens, UniProt P41161 1-510). The settings on record: protein: recombinant; tags: N-terminal GST; dsDNA, one strand shown. The method in brief:
as §1

The target of a further test is HSF1 (Homo sapiens, UniProt Q00613 1-529). The settings on record: protein: recombinant; tags: N-terminal GST; chain copies: 3; dsDNA, one strand shown. The method in brief: as §1
Sequence of HSF1 (Q00613 whole entry): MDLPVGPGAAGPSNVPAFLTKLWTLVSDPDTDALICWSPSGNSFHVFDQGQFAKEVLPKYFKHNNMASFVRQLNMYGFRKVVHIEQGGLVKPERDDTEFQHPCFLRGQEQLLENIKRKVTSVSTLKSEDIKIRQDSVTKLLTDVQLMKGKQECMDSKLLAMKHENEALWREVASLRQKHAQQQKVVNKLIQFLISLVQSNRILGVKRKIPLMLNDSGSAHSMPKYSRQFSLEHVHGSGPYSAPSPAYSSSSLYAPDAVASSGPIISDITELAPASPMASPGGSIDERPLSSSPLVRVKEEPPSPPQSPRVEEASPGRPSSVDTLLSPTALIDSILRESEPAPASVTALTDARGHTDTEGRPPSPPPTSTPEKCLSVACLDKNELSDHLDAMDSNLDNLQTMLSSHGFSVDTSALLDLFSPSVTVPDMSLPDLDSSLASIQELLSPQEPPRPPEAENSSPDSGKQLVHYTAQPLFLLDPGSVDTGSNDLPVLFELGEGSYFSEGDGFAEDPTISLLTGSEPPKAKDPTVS
The target in another test is T2, SPIC (Homo sapiens, UniProt Q8N5J4 1-248).
T2 sequence: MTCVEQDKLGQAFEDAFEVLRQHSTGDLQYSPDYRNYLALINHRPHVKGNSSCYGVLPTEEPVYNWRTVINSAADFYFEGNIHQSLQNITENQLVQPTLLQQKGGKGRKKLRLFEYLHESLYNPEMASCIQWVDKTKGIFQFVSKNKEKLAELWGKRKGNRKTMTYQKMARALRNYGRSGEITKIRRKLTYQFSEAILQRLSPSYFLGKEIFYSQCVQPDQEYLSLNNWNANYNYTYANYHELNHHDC
Conditions: protein: recombinant; tags: N-terminal GST; dsDNA, one strand shown. Put shortly:
as §1

The target of a further test is ELF4 (Homo sapiens, UniProt Q99607 1-663). Conditions: protein: recombinant; tags: N-terminal GST; dsDNA, one strand shown. Put shortly:
as §1

A further test addresses T3, ELK4 (Homo sapiens, UniProt P28324-2 1-405).
T3 sequence: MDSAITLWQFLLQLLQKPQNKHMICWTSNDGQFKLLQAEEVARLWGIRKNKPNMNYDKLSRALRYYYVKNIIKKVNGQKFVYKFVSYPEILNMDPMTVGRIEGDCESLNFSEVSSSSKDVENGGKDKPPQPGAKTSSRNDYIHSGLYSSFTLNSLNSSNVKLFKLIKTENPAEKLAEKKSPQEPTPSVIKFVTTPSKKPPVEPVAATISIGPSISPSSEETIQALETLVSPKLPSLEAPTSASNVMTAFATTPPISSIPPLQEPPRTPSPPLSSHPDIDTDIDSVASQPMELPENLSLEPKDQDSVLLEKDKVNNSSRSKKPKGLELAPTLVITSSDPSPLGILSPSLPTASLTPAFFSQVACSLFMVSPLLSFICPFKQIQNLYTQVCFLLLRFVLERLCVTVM
Conditions: protein: recombinant; tags: N-terminal GST; dsDNA, one strand shown. Put shortly: as §1

In a further test the target is T4, ETV2 (Homo sapiens, UniProt O00321 1-342).
T4 sequence: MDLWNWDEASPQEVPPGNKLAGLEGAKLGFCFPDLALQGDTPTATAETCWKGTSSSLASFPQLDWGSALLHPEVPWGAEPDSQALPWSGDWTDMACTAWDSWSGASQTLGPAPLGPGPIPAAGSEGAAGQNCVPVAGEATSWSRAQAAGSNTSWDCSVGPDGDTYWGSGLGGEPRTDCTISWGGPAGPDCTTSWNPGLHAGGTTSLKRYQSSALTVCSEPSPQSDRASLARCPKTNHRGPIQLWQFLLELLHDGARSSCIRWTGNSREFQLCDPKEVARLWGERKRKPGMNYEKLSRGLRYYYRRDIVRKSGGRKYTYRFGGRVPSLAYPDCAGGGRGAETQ
The settings on record: protein: recombinant; tags: N-terminal GST; dsDNA, one strand shown. The method in brief: as §1

A further test addresses T5, ELF3 (Homo sapiens, UniProt P78545 1-371).
T5 sequence: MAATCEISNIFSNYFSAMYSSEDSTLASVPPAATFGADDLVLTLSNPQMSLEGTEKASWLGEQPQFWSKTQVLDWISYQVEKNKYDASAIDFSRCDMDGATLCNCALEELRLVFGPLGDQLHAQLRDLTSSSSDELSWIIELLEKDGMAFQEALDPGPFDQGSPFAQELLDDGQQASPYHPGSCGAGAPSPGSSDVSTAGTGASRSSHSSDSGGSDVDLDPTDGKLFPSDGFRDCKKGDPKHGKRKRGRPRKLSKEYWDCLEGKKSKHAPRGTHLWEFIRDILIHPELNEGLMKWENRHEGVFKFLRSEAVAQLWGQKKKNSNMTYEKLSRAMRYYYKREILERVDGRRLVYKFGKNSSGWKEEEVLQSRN
Conditions: protein: recombinant; tags: N-terminal GST; dsDNA, one strand shown. The method in brief: as §1

The next test addresses CRX (Homo sapiens, UniProt O43186 1-299). Conditions: protein: recombinant; tags: N-terminal GST; dsDNA, one strand shown. The method in brief:
as §1

A further test deals with ETV1 (Homo sapiens, UniProt P50549 1-477). Conditions: protein: recombinant; tags: N-terminal GST; dsDNA, one strand shown. The method in brief: as §1
Sequence of ETV1 (P50549 whole entry): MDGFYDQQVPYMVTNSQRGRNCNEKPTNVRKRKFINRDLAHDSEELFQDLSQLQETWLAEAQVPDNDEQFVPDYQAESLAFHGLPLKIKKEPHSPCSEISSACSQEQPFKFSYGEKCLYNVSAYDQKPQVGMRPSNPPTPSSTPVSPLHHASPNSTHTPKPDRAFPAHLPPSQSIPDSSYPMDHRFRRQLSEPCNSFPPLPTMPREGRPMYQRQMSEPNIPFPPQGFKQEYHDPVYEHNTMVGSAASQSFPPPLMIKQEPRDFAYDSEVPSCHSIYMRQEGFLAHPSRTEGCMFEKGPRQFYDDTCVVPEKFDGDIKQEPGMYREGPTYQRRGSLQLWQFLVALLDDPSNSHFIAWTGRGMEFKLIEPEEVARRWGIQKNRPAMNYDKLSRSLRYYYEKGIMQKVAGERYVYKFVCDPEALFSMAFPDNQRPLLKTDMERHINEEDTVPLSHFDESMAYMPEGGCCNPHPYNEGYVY
In a further test the target is T6, ERF (Homo sapiens, UniProt P50548 1-548).
T6 sequence: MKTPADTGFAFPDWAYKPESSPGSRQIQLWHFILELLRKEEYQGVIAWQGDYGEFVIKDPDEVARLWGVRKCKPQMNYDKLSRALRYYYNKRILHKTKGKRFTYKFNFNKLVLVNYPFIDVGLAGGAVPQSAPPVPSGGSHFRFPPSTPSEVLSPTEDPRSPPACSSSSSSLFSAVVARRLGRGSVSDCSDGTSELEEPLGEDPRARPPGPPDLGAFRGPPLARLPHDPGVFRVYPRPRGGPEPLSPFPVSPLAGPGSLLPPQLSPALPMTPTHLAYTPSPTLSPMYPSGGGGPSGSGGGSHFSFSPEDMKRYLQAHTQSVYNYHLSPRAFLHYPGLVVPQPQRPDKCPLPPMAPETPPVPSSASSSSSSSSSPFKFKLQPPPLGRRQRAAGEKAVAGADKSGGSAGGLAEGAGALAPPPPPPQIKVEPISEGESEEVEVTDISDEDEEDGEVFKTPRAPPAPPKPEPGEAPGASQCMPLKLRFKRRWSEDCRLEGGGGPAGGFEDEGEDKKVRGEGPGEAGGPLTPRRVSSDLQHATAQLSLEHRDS
The settings on record: protein: recombinant; tags: N-terminal GST; dsDNA, one strand shown. Put shortly: as §1

The target in the next test is T7, ETV3L (Homo sapiens, UniProt Q6ZN32 1-361).
T7 sequence: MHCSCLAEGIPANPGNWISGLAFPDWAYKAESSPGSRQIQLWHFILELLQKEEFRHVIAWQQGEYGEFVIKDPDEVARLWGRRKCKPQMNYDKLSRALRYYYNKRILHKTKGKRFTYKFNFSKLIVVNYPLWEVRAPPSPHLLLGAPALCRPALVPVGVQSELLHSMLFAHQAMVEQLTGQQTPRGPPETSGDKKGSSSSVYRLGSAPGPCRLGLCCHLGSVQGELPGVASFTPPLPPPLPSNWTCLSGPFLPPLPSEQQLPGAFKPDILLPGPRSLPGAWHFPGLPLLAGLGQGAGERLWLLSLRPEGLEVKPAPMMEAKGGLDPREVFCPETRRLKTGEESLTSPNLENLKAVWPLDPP
Conditions: protein: recombinant; tags: N-terminal GST; dsDNA, one strand shown. The method in brief:
as §1

The target in another test is T8, ETS2 (Homo sapiens, UniProt P15036 1-469).
T8 sequence: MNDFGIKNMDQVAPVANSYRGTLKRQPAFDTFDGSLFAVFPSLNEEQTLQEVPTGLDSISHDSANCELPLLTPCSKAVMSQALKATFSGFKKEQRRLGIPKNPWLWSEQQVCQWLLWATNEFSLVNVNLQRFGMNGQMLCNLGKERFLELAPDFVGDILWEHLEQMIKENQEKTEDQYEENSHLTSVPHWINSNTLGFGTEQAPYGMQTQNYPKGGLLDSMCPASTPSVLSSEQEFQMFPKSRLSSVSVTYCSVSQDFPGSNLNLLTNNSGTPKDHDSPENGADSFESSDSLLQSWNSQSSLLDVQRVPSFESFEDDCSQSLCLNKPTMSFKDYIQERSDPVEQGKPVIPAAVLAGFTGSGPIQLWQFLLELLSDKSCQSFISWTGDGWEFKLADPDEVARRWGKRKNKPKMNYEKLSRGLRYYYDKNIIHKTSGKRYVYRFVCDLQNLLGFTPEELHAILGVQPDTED
Conditions: protein: recombinant; tags: N-terminal GST; dsDNA, one strand shown. Put shortly:
as §1

For the next test, the target named is T9, SPDEF (Homo sapiens, UniProt O95238 1-335).
T9 sequence: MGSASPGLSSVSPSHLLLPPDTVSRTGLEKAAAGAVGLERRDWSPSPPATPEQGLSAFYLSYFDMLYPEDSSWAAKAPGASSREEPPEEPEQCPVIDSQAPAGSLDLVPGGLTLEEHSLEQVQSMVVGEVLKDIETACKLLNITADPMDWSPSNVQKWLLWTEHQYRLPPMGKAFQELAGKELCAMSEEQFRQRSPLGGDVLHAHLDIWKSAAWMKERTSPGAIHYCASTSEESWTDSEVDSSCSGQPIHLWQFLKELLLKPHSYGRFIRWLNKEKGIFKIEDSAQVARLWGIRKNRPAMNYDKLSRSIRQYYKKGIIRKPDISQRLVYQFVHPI
The settings on record: protein: recombinant; tags: N-terminal GST; dsDNA, one strand shown. Put shortly: as §1

In a further test the target is T10, ETV7 (Homo sapiens, UniProt Q9Y603 1-341).
T10 sequence: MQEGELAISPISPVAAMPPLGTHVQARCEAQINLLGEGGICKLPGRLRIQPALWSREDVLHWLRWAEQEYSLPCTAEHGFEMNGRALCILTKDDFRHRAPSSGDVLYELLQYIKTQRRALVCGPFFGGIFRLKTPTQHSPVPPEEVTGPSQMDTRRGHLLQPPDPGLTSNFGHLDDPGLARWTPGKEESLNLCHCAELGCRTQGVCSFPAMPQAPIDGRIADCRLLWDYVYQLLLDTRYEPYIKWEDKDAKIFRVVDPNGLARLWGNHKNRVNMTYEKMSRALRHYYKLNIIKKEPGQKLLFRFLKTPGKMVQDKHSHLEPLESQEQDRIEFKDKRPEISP
Conditions: protein: recombinant; tags: N-terminal GST; dsDNA, one strand shown. Put shortly: as §1

Another test concerns the target T11, ELF5 (Homo sapiens, UniProt Q9UKW6-2 1-255).
T11 sequence: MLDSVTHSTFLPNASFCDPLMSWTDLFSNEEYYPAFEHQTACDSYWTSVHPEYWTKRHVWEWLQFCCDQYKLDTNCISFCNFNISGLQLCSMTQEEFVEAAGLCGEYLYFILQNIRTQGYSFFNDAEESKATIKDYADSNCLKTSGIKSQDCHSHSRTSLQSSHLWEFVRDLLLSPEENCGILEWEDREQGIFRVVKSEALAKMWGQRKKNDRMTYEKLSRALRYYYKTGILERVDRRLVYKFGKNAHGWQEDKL
Conditions: protein: recombinant; tags: N-terminal GST; dsDNA, one strand shown. The method in brief: as §1

Another test deals with T12, ETV3 (Homo sapiens, UniProt P41162-2 1-143).
T12 sequence: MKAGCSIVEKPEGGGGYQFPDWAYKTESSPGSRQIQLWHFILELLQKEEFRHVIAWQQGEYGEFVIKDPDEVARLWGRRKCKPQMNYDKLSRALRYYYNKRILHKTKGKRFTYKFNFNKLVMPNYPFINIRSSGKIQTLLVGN
The settings on record: protein: recombinant; tags: N-terminal GST; dsDNA, one strand shown. Put shortly:
as §1

The target in another test is ETV6 (Homo sapiens, UniProt P41212 1-452). The settings on record: protein: recombinant; tags: N-terminal GST; dsDNA, one strand shown. The method in brief:
as §1

Sequence of ETV5 (P41161 whole entry): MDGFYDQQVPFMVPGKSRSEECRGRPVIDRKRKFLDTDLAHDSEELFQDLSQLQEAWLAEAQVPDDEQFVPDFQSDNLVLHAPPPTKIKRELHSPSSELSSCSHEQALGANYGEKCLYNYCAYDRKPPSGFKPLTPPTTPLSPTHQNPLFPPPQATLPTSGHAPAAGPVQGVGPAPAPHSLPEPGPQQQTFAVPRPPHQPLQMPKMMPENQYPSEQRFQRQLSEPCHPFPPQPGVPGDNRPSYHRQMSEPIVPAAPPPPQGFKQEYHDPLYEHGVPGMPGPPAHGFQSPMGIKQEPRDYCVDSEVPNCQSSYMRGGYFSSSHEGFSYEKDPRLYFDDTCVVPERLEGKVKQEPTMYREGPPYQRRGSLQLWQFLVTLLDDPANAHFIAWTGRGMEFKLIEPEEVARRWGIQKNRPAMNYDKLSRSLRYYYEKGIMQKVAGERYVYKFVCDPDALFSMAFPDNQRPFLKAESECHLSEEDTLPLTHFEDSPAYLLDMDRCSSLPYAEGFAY
Sequence of CRX (O43186 whole entry): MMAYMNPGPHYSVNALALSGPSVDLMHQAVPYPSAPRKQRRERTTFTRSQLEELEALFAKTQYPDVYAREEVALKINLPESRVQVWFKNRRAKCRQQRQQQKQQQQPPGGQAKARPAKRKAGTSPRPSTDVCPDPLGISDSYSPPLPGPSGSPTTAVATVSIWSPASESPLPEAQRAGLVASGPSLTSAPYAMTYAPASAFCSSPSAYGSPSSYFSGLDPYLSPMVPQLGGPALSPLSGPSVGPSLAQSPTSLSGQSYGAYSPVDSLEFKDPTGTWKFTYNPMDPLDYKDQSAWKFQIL
Sequence of ELF4 (Q99607 whole entry): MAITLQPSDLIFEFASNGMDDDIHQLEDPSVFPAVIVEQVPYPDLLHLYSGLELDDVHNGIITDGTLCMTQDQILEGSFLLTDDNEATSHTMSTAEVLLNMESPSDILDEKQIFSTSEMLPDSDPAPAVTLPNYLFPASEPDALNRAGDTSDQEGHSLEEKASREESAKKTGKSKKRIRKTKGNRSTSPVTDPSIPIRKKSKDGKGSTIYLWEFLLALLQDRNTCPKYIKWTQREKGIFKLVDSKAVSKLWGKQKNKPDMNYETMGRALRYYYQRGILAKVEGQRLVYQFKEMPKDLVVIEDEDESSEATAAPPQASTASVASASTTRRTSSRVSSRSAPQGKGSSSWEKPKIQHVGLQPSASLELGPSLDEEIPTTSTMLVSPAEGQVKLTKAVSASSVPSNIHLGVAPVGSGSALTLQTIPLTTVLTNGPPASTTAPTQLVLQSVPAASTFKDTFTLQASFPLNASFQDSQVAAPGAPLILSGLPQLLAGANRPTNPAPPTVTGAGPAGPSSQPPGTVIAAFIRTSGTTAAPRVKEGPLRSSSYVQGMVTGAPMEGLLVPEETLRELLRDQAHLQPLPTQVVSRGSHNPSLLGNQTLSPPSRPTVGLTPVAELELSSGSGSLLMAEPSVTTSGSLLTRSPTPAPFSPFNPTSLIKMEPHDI
Sequence of ETV6 (P41212 whole entry): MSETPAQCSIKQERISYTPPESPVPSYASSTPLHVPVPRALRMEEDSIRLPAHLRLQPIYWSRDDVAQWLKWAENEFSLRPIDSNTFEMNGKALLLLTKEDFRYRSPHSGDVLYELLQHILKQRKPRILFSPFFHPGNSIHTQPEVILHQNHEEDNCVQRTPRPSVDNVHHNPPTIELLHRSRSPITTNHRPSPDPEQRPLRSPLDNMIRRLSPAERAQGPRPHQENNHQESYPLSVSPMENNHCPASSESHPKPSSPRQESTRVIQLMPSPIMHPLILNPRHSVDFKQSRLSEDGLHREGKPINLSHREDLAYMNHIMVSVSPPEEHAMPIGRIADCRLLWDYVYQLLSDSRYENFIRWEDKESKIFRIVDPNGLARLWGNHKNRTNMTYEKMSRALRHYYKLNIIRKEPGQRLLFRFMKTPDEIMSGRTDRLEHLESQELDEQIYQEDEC

As for ATGCGC, the binding signal was 1.17 fold enrichment (6-mer frequency, TF over GST control) in the test with FEV; 1.07 fold enrichment (6-mer frequency, TF over GST control) with ETV5; 1.27 fold enrichment (6-mer frequency, TF over GST control) in the test with HSF1; 1.13 fold enrichment (6-mer frequency, TF over GST control) with SPIC; 1.22 fold enrichment (6-mer frequency, TF over GST control) with ELF4; 1.28 fold enrichment (6-mer frequency, TF over GST control) with ELK4. The binding signal in the test with ETV2 is 1.1 fold enrichment (6-mer frequency, TF over GST control); in the test with ELF3, 1.1 fold enrichment (6-mer frequency, TF over GST control); with CRX it was 1.14 fold enrichment (6-mer frequency, TF over GST control); with ETV1 it was 1.16 fold enrichment (6-mer frequency, TF over GST control); with ERF it was 1.24 fold enrichment (6-mer frequency, TF over GST control); with ETV3L it was 1.22 fold enrichment (6-mer frequency, TF over GST control). In addition, the binding signal with ETS2 was 1.19 fold enrichment (6-mer frequency, TF over GST control); with SPDEF, 1.1 fold enrichment (6-mer frequency, TF over GST control); with ETV7 it was 1.22 fold enrichment (6-mer frequency, TF over GST control); in the test with ELF5 it was 1.14 fold enrichment (6-mer frequency, TF over GST control); with ETV3, 1.17 fold enrichment (6-mer frequency, TF over GST control); with ETV6, 1.22 fold enrichment (6-mer frequency, TF over GST control).

The record behind these values is article PMC7862700, “An all-to-all approach to the identification of sequence-specific readers for epigenetic DNA modifications on cytosine”.
